From the supplement of paper PMC6555819

What was measured:
Test in all cases: PBM binding z-score (relative to random genomic background probes); higher = stronger binding; sequences stand for … in GC…GCGATTGACAGCGTAGAATGAAGG
[1] = tested on: FXR:RXRa (NR concentration 270 nM, RXRa partner concentration 90 nM)
Summary of the method: (§1)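 Each nuclear receptor dimer, without ligand, was incubated for 1 h on custom Agilent 4×180K protein-binding microarrays. Binding was detected with antibodies against each partner (one per run), and scanned fluorescence was regression-normalized. The binding z-scores are referenced to random human genomic background probes.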

[2] = tested on: LXRa:RXRa (NR concentration 270 nM, RXRa partner concentration 90 nM)
Summary of the method: as §1

[3] = tested on: LXRa homodimer (NR concentration 270 nM)
Summary of the method: as §1

[4] = tested on: LXRb:RXRa (NR concentration 270 nM, RXRa partner concentration 90 nM)
Summary of the method: as §1

[5] = tested on: LXRb homodimer (NR concentration 270 nM)
Summary of the method: as §1

[6] = tested on: PPARg:RXRa (NR concentration 180 nM, RXRa partner concentration 90 nM)
Summary of the method: as §1

[7] = tested on: PPARg:RXRa 270nM:90nM, anti-RXR (NR concentration 270 nM, RXRa partner concentration 90 nM)
Summary of the method: as §1

[8] = tested on: PPARg:RXRa 30nM:10nM, anti-RXR (NR concentration 30 nM, RXRa partner concentration 10 nM)
Summary of the method: as §1

[9] = tested on: PPARg:RXRa 90nM:30nM, anti-RXR (NR concentration 90 nM, RXRa partner concentration 30 nM)
Summary of the method: as §1

[10] = tested on: PPARg:RXRa DBDmut IVT, anti-RXR (DBD mutation: RXRa K156A/R161A, NR concentration 270 nM, RXRa partner concentration 90 nM)
Summary of the method: as §1

[11] = tested on: PPARg:RXRa IVT, anti-PPARg (NR concentration 270 nM, RXRa partner concentration 90 nM)
Summary of the method: as §1

[12] = tested on: PPARg DBDmut:RXRa IVT, anti-PPARg (DBD mutation: PPARg1 K132A/R137A, NR concentration 270 nM, RXRa partner concentration 90 nM)
Summary of the method: as §1

[13] = tested on: PPARg DBDmut IVT, anti-PPARg (DBD mutation: PPARg1 K132A/R137A, NR concentration 270 nM)
Summary of the method: as §1

[14] = tested on: PPARg homodimer (NR concentration 180 nM)
Summary of the method: as §1

[15] = tested on: PXR:RXRa (NR concentration 270 nM, RXRa partner concentration 90 nM)
Summary of the method: as §1

[16] = tested on: PXR homodimer (NR concentration 270 nM)
Summary of the method: as §1

[17] = tested on: RARa:RXR (NR concentration 270 nM, RXRa partner concentration 90 nM)
Summary of the method: as §1

[18] = tested on: RARa homodimer (NR concentration 270 nM)
Summary of the method: as §1

[19] = tested on: RARb:RXRa (NR concentration 270 nM, RXRa partner concentration 90 nM)
Summary of the method: as §1

Row | Sequence | PBM binding z-score [1] | PBM binding z-score [2] | PBM binding z-score [3] | PBM binding z-score [4] | PBM binding z-score [5] | PBM binding z-score [6] | PBM binding z-score [7] | PBM binding z-score [8] | PBM binding z-score [9] | PBM binding z-score [10] | PBM binding z-score [11] | PBM binding z-score [12] | PBM binding z-score [13] | PBM binding z-score [14] | PBM binding z-score [15] | PBM binding z-score [16] | PBM binding z-score [17] | PBM binding z-score [18] | PBM binding z-score [19]
1 | AGAATGAGGTTACCAGAGATCAGGGAAACGCTTG | 2.17 | 6.18 | -0.181 | 3.62 | -0.177 | 2.77 | 2.74 | 0.897 | 1.85 | 3.82 | 3.51 | 1.02 | -0.0941 | 0.651 | 1.95 | -0.0597 | 2.47 | 0.341 | 2.15
2 | CATACTAGGTCAAAGGTCAAAGTCGAGCCAACCA | 8.57 | 7.39 | 7.06 | 7.48 | 3.69 | 13.2 | 10.9 | 12.6 | 12.5 | 7.72 | 8.62 | 2.89 | 3.65 | 3.93 | 6.81 | 1.91 | 8.63 | 1.65 | 5.97
3 | AGATTGAGGTTACCAAAGATCAGGGAAACGCTTG | 2.33 | 6.22 | 0.108 | 3.17 | -0.201 | 2.04 | 2.22 | 0.623 | 1.49 | 3.1 | 2.54 | 0.865 | -0.0178 | 0.218 | 1.5 | -0.393 | 2 | 0.127 | 2.24
4 | ACTTACGGGTCAACGGGGTTATAGCACGCGTATA | 6.95 | 4.81 | 0.682 | 5 | 0.93 | 6.4 | 5.83 | 2.51 | 4.14 | 3.04 | 4.81 | 1.21 | 1.3 | 2.83 | 5.57 | 2.28 | 5.87 | 0.668 | 4.47
5 | AGTCAAAGTTCAGGACGAGGTAATGTAAAGCACG | 4.1 | 3.43 | 1.28 | 1.77 | 0.372 | 4.31 | 4.68 | 2.03 | 4.01 | -0.319 | 1.45 | -0.174 | 0.146 | 1.53 | 3.18 | 1.4 | 2.5 | 0.661 | 4.23
6 | ATCGAAGGGTCGAAGGTGAGTATACCCACCCGAA | 1.3 | 1.26 | -0.26 | 1.21 | -0.316 | 2.73 | 3.11 | 1.08 | 2.47 | -0.959 | 1.2 | 0.357 | -0.0817 | 0.676 | 1.64 | -0.184 | 2.48 | -0.374 | 2.15
7 | ATATGTAGGTTCCATCCGGGTCATTCAGGCTATG | 1.31 | 1.3 | 0.192 | 1.88 | 0.514 | 2.33 | 2.26 | 0.557 | 1.74 | 4.13 | 4.29 | 1.99 | 1.93 | 2.32 | 3.14 | 2.22 | 2.86 | 0.215 | 1.43
